The text below walks through data of PubChem BioAssay (NCI).

The panel holds about 83,000 compounds, 20% with a hit somewhere; the sample as a whole holds those more often.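 How to read the values: 0–100, growth inhibition (40 = 60% inhibited); 0, no net growth; -100 to 0, cell death (-40 = 40% of starting cells died; -100 = all dead).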 The source made the active and inactive calls. How the source made its calls: active means growth percent below 10; inactive means the rest.

For the assay, the system named is HL-60(TB) leukemia. The assay can be described thus: NCI-60 one-dose screen, 48 h (100 = growth as untreated, 0 = no growth, -100 = all killed). The following applies: 10 µM unless noted.
Turning to `COc1ccsc1/C=N/NC(=O)c1[nH]c2ccc(Br)cc2c1-c1ccccc1`, the growth was -33.3% (active).

Take `CN1CCN(Cc2ccc(NC(=O)c3cncc(C#Cc4cnc5ccc(N[C@@H]6CCOC6)nn45)c3)cc2C(F)(F)F)CC1`: the growth is -57.9% (active).

As for `C=C1CCC2C3(C)COC(c4cc(F)cc(F)c4)OC3CCC2(C)C1C/C=C1/C(=O)OCC1O` (stereo not given), the growth was -9.61% (active).

For the molecule `CN(C)c1nc(NCCNS(=O)(=O)c2ccc(C3=Nc4c(N)nc(N)nc4NC(c4ccc(Cl)cc4)C3)cc2)nc(N2CCOCC2)n1` (stereo not given), the growth is 28.1% (inactive).

Turning to `CCN(CC)c1ccc(/C=N/Nc2nc(-c3ccc(Br)cc3)cs2)c(O)c1`, the growth was 35.6% (inactive).

With `O=C(CSc1nnc(-c2c[nH]c3ccccc23)n1-c1ccccc1)Nc1ccc(C(=O)/C=C/c2cccc([N+](=O)[O-])c2)cc1`, the growth was 86.8% (inactive).

On to `O=C(Nc1cccc(-n2cnc3cc(-c4ccc(O)cc4)ccc32)c1)C1CC1`, for which the growth is -16.7% (active).

For the molecule `Cc1cc(C)nc(/N=C(\N)Nc2ccc(S(=O)(=O)Nc3nc(C)cc(C)n3)cc2)n1`, the growth is 94.7% (inactive).

With `N#C/C(=C\c1ccc(N(c2ccccc2)c2ccccc2)cc1)C(N)=O`, the growth is 68.7% (inactive).

For the molecule `NNc1ncnc2sc3c(c12)CCN(Cc1ccccc1)C3`, the growth was 18.8% (inactive).

Turning to `COc1ccc(C(=O)NC(=S)N2CCN(c3ncnc4c3cnn4-c3ccccc3)CC2)cc1`, the growth is 80.5% (inactive).

Regarding `CC(C)c1ccc(C(=O)Nc2sc3c(c2C(N)=O)CCC(=O)C3=O)cc1`, the growth was 96.9% (inactive).

Take `NC1=NC(c2ccccc2Cl)N=C(Nc2nn[nH]n2)N1` (stereo not given): the growth was 110% (inactive).

Turning to `Cc1ccc(C(=O)C(c2c[nH]c3ccccc23)c2c[nH]c3ccccc23)cc1`, the growth is 17.2% (inactive).

`N#C/C(=C/c1ccc([N+](=O)[O-])cc1)c1nnc(NC(=O)c2ccc(-n3c(=O)[nH]c4ccccc4c3=O)cc2)s1`: the growth was 99.3% (inactive).

On to `C=C1CCC2C3(C)COC(c4ccccc4)OC3CCC2(C)C1CC(Sc1ccccc1)C1=CCOC1=O` (stereo not given), for which the growth is -33% (active).

With `OC(c1ccccc1)(c1ccccc1)C1CCN(c2ccc3nnc(Cl)n3n2)CC1`, the growth is -33.6% (active).

Consider `C=C1CCC2C3(C)COC(c4cccc(F)c4)OC3CCC2(C)C1C/C=C1/C(=O)OCC1O` (stereo not given), for which the growth is 4.43% (active).

Take `O=C(CN1CCN(c2ncnc3c2cnn3-c2ccccc2)CC1)Nc1ccc(Cl)cc1`: the growth was 58.6% (inactive).

In the case of `CC(C)(C)C(=O)C1CC(C#N)=C2C=Cc3c(ccc4ccccc34)N21` (stereo not given), the growth was 108% (inactive).

As for `O=C(N/N=C/c1c[nH]c2ccccc12)Nc1ccccc1Cl`, the growth is 0.912% (active).

With `COC(=O)c1cc(C(=O)CBr)n2c1ccc1c3ccccc3ccc12`, the growth is 49.3% (inactive).

On to `COc1c2c(c(Br)c3c1C(CCc1ccccc1)N(C)CC3)OCO2` (stereo not given), for which the growth was 14.1% (inactive).

For `COc1ccc(CN2[C@@H](C(=O)NCc3ccc(C(=O)NO)cc3)Cc3c([nH]c4ccccc34)[C@@H]2C2CC2)cc1`, the growth was -8.06% (active).

`O=C(CSc1nc2ccccc2c(=O)n1-c1ccc(Cl)cc1)Nc1ccc(-c2nc3ccccc3[nH]2)cc1`: the growth was 44.4% (inactive).

As for `COc1ccc(-c2nc3ccc(-c4nnc(SCC(=O)Nc5ccc(/C(C)=N\O)cc5)o4)cc3[nH]2)cc1`, the growth was 77.6% (inactive).

Turning to `O=C(Nc1ccc(-c2ccc3c(c2)NC(=O)/C3=C\c2ccc[nH]2)cc1)Nc1ccc(Cl)c(Cl)c1`, the growth was 51.8% (inactive).

Take `CCOC(=O)c1c(CSc2ccccc2)n(C)c2cc(CN(C)C)c(O)c(CN(C)C)c12`: the growth is 52.2% (inactive).

Consider `CN(C)c1nc(NCCNS(=O)(=O)c2ccc(C3=Nc4c(N)nc(N)nc4NC(c4ccc(F)cc4)C3)cc2)nc(Nc2ccc(F)cc2)n1` (stereo not given), for which the growth is -25.1% (active).

For `COc1ccc(NC(=O)Cn2c(O)c(N=Nc3ccc(S(N)(=O)=O)cc3)c3ccccc32)cc1`, the growth was 96.9% (inactive).

For `CN(C)c1nc(NCCNS(=O)(=O)c2ccc(C(=O)/C=C/c3ccc(C(F)(F)F)cc3)cc2)nc(N2CCOCC2)n1`, the growth was -25.1% (active).

Regarding `Nc1cc(-c2cccc(C(=O)NCc3ccc4c(c3)OCO4)c2)ccn1`, the growth is 98.1% (inactive).

`Cn1cc(Nc2ncnc(-c3ccc(N4CCCC4)c(C#N)c3)n2)cn1`: the growth was 49.1% (inactive).

On to `N#Cc1ccc(-c2nn(-c3ccc(C(=O)O)cc3)cc2CNc2cc(Cl)cc(C(F)(F)F)c2)cc1`, for which the growth is 7.71% (active).

In the case of `CCCCCCCS(=O)(=O)N1CCCC(C(=O)Nc2nc3ccc(NC(=O)c4ccc(F)c(OC)c4F)cc3s2)C1` (stereo not given), the growth is 66.7% (inactive).
